Test results from PubChem BioAssay (EPA / NIEHS).
Activity calls are given as the source filed them. Rule for the calls: active = hit-call score of the fitted dose curve at least 0.9, where 1 is the maximum; inactive = score below 0.9.

Legend:
[1] = CCTE_Padilla_ZF_Score.Tail: CCTE's 144 Hour Post-fertilization zebrafish Assay Score for Tail Malformation, Padilla Lab (AID 2284414)
In short: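 Tail malformations were scored at 6 dpf by two blinded assessors under a stereo microscope. Chorionated embryos had been exposed from 6-8 hpf in sealed wells of 10% Hanks' at 26 C, then rinsed free of chemical at 5 dpf.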

[2] = CCTE_Padilla_ZF_Score.Blood_pooling: CCTE's 144 Hour Post-fertilization zebrafish Assay Score for Blood Pooling, Padilla Lab (AID 2284415)
In short: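 Blood pooling was scored at 6 dpf under a stereo microscope by two blinded assessors, fitted upward against DMSO. Single embryos were dosed at 6–8 hpf in 10% Hanks', kept sealed at 26C (14:10 h cycle) and rinsed at 5 dpf.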

[3] = CCTE_Padilla_ZF_Score.Any: CCTE's 144 Hour Post-fertilization zebrafish Assay Score for Any Mortality or Malformation, Padilla Lab (AID 2284416)
In short: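 Wild-type zebrafish embryos with chorions, one per well in 10% Hanks' from 6–8 hpf, dosed in sealed plates at 26 C, 14:10 h light:dark; rinsed at 5 dpf; blinded scoring at 6 dpf for death or malformation, versus DMSO.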

## CCNS(=O)(=O)C(F)(F)C(F)(F)C(F)(F)C(F)(F)C(F)(F)C(F)(F)C(F)(F)C(F)(F)F
[1]
  outcome: inactive
[2]
  outcome: inactive
[3]
  AC50: 3.96 µM (active)
